The results in this text go back to PubChem BioAssay (Tox21).

Each structure is given as a SMILES string. Results filed as inconclusive are left out. Where a call stands in place of a potency, no number is given. Values without a mark were called inactive. The source made the active and inactive calls. Calls come from the whole dose curve.
Potency is the fitted concentration of half-maximal effect.

The target of the assay is 5-hydroxytryptamine receptor 2A (Homo sapiens) (UniProt P28223). The assay is described as follows: 5-hydroxytryptamine receptor 2A (HTR2A) small molecule agonists, cell-based qHTS assay (AID 1963587). Note: nearly all actives have a fitted effect of over 30% in size. Conditions: HTR2A-CHO cells, calcium flux fluorescence, agonist mode; series mostly up to 76.8 µM. Summed up: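 Kinetic calcium-flux fluorescence (2 min, 1 sec intervals) after compound addition in agonist mode. HTR2A-CHO cells were cultured 18 h, then dye-loaded 1 h at 37 C.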
Chain of 5-hydroxytryptamine receptor 2A (Homo sapiens) (P28223 whole entry, looked up): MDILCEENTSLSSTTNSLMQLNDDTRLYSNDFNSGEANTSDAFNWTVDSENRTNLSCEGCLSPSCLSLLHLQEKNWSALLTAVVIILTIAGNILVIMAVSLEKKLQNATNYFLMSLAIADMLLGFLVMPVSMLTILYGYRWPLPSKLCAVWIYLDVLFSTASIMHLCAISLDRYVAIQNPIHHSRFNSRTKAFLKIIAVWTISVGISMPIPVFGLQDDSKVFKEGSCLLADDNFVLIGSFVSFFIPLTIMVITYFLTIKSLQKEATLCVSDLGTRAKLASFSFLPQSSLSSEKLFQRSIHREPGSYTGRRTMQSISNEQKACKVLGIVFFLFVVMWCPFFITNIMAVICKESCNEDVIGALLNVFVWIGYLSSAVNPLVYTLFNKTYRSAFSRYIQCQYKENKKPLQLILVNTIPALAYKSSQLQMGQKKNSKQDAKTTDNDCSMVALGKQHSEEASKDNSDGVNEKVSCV
In general terms: Quantitative high-throughput screening tests each substance at several concentrations.
For the compound `CCCCCCCOC(=O)CCC`, the Potency result was “inactive”.

For the compound `CCCCCCCCC(=O)OCC(C)OC(=O)CCCCCCCC` (stereo not given), the Potency entry is “inactive”.

Consider `c1cnc(N2CCN(Cc3ccc4c(c3)OCO4)CC2)nc1`, for which the Potency entry is “inactive”.

Consider `C=C[Si]1(C)O[Si](C)(C=C)O[Si](C)(C=C)O[Si](C)(C=C)O1` (stereo not given), for which the Potency result is “inactive”.

As to `CCN(Cc1cccnc1)C(=O)c1cccc(Cl)c1[C@]1(C)C(=O)N(Cc2ccc(OC)cc2OC)c2ccc(Cl)cc21`, the Potency result was “inactive”.

For the compound `CCCNC(C)(C)COC(=O)c1ccccc1`, the Potency result was “inactive”.

As to `CCCCCCCCCCl`, the Potency result was “inactive”.

As for `CCCCCC(C)OC(=O)COc1ccc(Cl)c2cccnc12` (stereo not given), the Potency result was “inactive”.

As for `CC(=O)Nc1ccc(/C=N/NC(N)=S)cc1`, the Potency entry was “inactive”.

In the case of `C=O`, the Potency result is “inactive”.

`CC(C)(C)C1=CC(=O)C=C(C(C)(C)C)C1=O`: the Potency result was “inactive”.

As to `C=CC(=C)CCCC(C)(C)OC(C)=O`, the Potency entry was “inactive”.

Consider `CC/C=C\CCCCCCCCCCOC(C)=O`, for which the Potency entry is “inactive”.

As to `O=c1[nH]c(=O)n([C@H]2C[C@H](O)[C@@H](CO)O2)cc1C(F)(F)F`, the Potency result was “inactive”.

Consider `Cc1cc(O)c2c(O)c3c(O)cccc3cc2c1`, for which the Potency result was “inactive”.

On to `Cc1ccc(Br)cc1`, for which the Potency result was “inactive”.

Turning to `CC1CCC(CO)CC1` (stereo not given), the Potency entry is “inactive”.

Take `Nc1ccc(/C=C/c2ccc(N)cc2S(=O)(=O)O)c(S(=O)(=O)O)c1`: the activation is 1.96% [at 0.292 µM].

Regarding `Cc1cccc(N(C)C(=S)Oc2ccc3c(c2)C2CCC3C2)c1` (stereo not given), the Potency entry was “inactive”.

Turning to `Cc1c(N)cccc1N`, the Potency result was “inactive”.

Consider `CCC(CC)CO`, for which the Potency entry is “inactive”.

With `Cc1c(N)c(=O)n(-c2ccccc2)n1C`, the Potency result is “inactive”.

With `N/C(=N\N=C\c1ccc(Cl)cc1)N/N=C/c1ccc(Cl)cc1`, the Potency result was “inactive”.

As to `O=C(NN1CCCC1)NS(=O)(=O)c1ccc(Cl)cc1`, the Potency entry was “inactive”.

As to `C=C[Si](OC(C)=O)(OC(C)=O)OC(C)=O`, the Potency result was “inactive”.

As for `O=C1C=CC(=O)N1`, the Potency entry was “inactive”.

As to `CSc1ccc(Oc2ccc(S(N)(=O)=O)cc2CN(C)C)cc1C`, the Potency entry was “inactive”.

Turning to `CCc1ccc2c(c1)C(=O)c1ccccc1C2=O`, the Potency result is “inactive”.

For `Cc1ccccc1S`, the Potency entry was “inactive”.

`OCCOCC#CCOCCO`: the Potency entry was “inactive”.

Turning to `Cc1ccc(O)c2ncccc12`, the Potency entry was “inactive”.

For the compound `COC(OC)(C(=O)c1ccccc1)c1ccccc1`, the Potency result was “inactive”.

Turning to `Cc1c(Nc2ncccc2C(=O)O)cccc1C(F)(F)F`, the Potency entry is “inactive”.

Regarding `CC1(C)[C@@H](O)CC[C@]2(C)[C@H]3C(=O)C=C4[C@@H]5C[C@@](C)(C(=O)O)CC[C@]5(C)CC[C@@]4(C)[C@]3(C)CC[C@@H]12`, the Potency is 48.4 µM (active).

With `CCCCCCCCS(=O)(=O)O`, the Potency result was “inactive”.
